From PubChem BioAssay (NCATS) come the findings set out here.

Several values for one entry are separate records, joined by “and”; a condition that tells them apart may be missing. Equal entries are not always repeated. Values without a mark were called inactive. Results filed as inconclusive are left out. Activity calls are given as the source filed them. Unless noted, the call rests on the fitted dose curve; in most records, active means well fitted curve in the direction sought with a large enough effect; inconclusive means small, poorly fitted or top-dose-only effect, or another doubt; inactive means no such curve, though single readings can be large; an effect the other way counts as inactive or inconclusive.

For assay [1], the target named is Voltage-gated inwardly rectifying potassium channel KCNH2 (Homo sapiens) (UniProt Q12809). Put plainly: qHTS Assay for Small Molecule Inhibitors of the Human hERG Channel Activity (AID 588834).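 Further: lower thallium flux fluorescence means stronger hERG block; nearly all actives have a fitted effect of over 50% in size.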 Further: potency means the concentration at half of the fitted maximal effect. The note with it: U2OS BacMam hERG, FluxOR thallium flux fluorescence; series mostly up to 46.1 µM. The method in brief: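 In hERG-transduced U2OS cells, dye-loaded for 1 hr at room temperature in dark, test compounds incubated 10 min at 37 °C before thallium stimulation. AC50 values derived by Hill modelling of concentration-response.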

The target of assay [2] is Luciferin 4-monooxygenase (Photinus pyralis) (UniProt P08659). Briefly: Biochemical firefly luciferase enzyme assay for NPC (AID 624030).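 Further: purified P. pyralis luciferase at 10 nM with luciferin and ATP substrate; 0% = DMSO and -100% = full luciferase inhibition by PTC124 control; nearly all actives have a fitted effect of over 70% in size.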 The note with it: purified P. pyralis luciferase, luminescence, 5 min; series mostly up to 58.6 µM. The method in brief:
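Purified P. pyralis luciferase at 10 nM in 50 mM Tris Acetate (final), luminescence read within 5 minutes of enzyme addition to compounds. Activity normalised to PTC124 versus DMSO; concentration-response curves classed by r2, magnitude and activity.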

Assay [3] in a line: S16 Schwann cell PMP22 intronic element beta-lactamase assay (AID 624044; calls by dose curve; further: nearly all actives have a fitted effect of over 15% in size; further: potency means the concentration at half of the fitted maximal effect;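 on ratio activity, negative = inhibition: 0% = DMSO and -100% = potassium clavulanate positive control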). The note with it: S16 rat Schwann cells, PMP22 element beta-lactamase FRET, 24 h; ratio activity, negative = inhibition: at 38.3 µM (top of the series). In short, it runs like this:
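Beta-lactamase reporter under a PMP22 intronic regulatory element in stable S16 rat Schwann cells; 24 h compound exposure. 460 nm blue signal normalized between DMSO (0%) and potassium clavulanate, with 535 nm FRET tracking viability; curves classed by r2 and response.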

Assay [4] has as its target Glutaminase kidney isoform, mitochondrial (Homo sapiens) (UniProt O94925). Briefly: qHTS for Inhibitors of Glutaminase (GLS): LOPAC Validation (AID 624146). Further: nearly all actives have a fitted effect of over 60% in size. Further: potency means the concentration at half of the fitted maximal effect. The note with it: glutaminase enzyme activity inhibition; series mostly up to 46.1 µM. In short, it runs like this: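 Read-out is an Amplex red fluorescence increase coupled through glutamate oxidase and HRP, measured before and after 30 min room-temperature incubation. hKGA is in 45 mM KH2PO4 (pH 8.2) with 0.02% Tween-20; glutamine added as 1mM solution.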

In assay [5] the target is Glucagon-like peptide 1 receptor (Homo sapiens) (UniProt P43220). Briefly: qHTS of GLP-1 Receptor Agonists: LOPAC Validation (AID 624148).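 Further: 0% is about no effect; higher luminescence signal means agonism.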 Particulars: GLP-1R agonist cell assay; series mostly up to 46.1 µM. The method in brief: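 HEK293 cells stably co-expressing GLP-1R and a cAMP-responsive luciferase reporter, plated 12 hours before compound, then incubated 4-6 hr at 37 deg C. Luminescence read 12 min after detection reagent.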

A short description of assay [6]: qHTS of Nrf2 Activators: LOPAC Validation (AID 624149). Further: potency means the concentration at half of the fitted maximal effect. On activation: 0% is about no effect. Particulars: Nrf2/ARE reporter cell assay; series mostly up to 46.1 µM. The method in brief:
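Cells (AREc32_Fluc) are plated at 1000 per well in OPTI-MEM containing 5% FBS and left overnight. Compounds are pinned in and incubated 24 hr at 37 deg C, and firefly luciferase is detected with Steady-Glo.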

A short description of assay [7]: qHTS assay for small molecule agonists of the antioxidant response element (ARE) signaling pathway (AID 651741; active means well fitted activation curve with a large enough effect in the signal ratio; the % refers to the signal ratio; further: potency means the concentration at half of the fitted maximal effect; on activation: % of control where 0% means no effect). The note with it: HepG2 ARE-bla reporter, beta-lactamase FRET ratio, 16 h; series mostly up to 96 µM. The method in brief: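 Stably integrated ARE-beta-lactamase reporter HepG2 cells; 16 h compound incubation, 37 C; LiveBLAzer FRET substrate 2 h at room temperature; fluorescence intensity.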

Assay [8] in a line: qHTS assay for small molecule disruptors of the mitochondrial membrane potential - 1 hr assay (AID 651754; calls by dose curve; further: on the % scale 0 is the no-effect control and ±100 the full control effect; nearly all actives have a fitted effect of over 35% in size). The note with it: series mostly up to 92.2 µM. In short, it runs like this: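 Loss of mitochondrial potential shifts the cationic dye from red mitochondrial aggregates to green cytoplasmic monomers. Cells (HepG2) are treated with compound for 1 hr before a 30 min dye incubation at 37C.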

A short description of assay [9]: qHTS assay for small molecule disruptors of the mitochondrial membrane potential - 5 hr assay (AID 651755; calls by dose curve; further: on the % scale 0 is the no-effect control and ±100 the full control effect; nearly all actives have a fitted effect of over 40% in size). The note with it: JC-1-type ratio dye; series mostly up to 92.2 µM. The method in brief: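 Read-out: ratiometric Mito-MPS fluorescence, green monomer (ex 490/em 535) vs red mitochondrial aggregate (ex 540/em 590). HepG2 cells treated 5 hr at 37C before 30 min dye loading.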

A short description of assay [10]: S16 Schwann cell PMP22 intronic element firefly luciferase assay (AID 624032). Further: nearly all actives have a fitted effect of over 30% in size. Further: potency means the concentration at half of the fitted maximal effect. The note with it: S16 rat Schwann cells, PMP22 element FLuc, 24 h; series mostly up to 57.5 µM. In short, it runs like this:
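Rat S16 Schwann cells stably carrying firefly luciferase driven by a PMP22 intronic element, in 10% FBS, treated 24 h at 37 C. ONE-Glo luminescence normalized to PTC124 control and DMSO (0%); curves classed by r2, magnitude and activity.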

The nature of assay [11]: qHTS assay for small molecule activators of the p53 signaling pathway (AID 651743; active means well fitted activation curve with a large enough effect in the signal ratio, not every such curve was filed as active; the % refers to the signal ratio; further: % of control where 0% means no effect). The note with it: HCT-116 p53RE-bla, beta-lactamase FRET ratio, 16 h; activation: hits give high values. In short, it runs like this:
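Following 16 hours of compound exposure at 37 C, HCT-116 cells bearing the p53RE-bla reporter were loaded with LiveBLAzer B/G FRET substrate for 2 hours at room temperature and fluorescence intensity was recorded.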

A short description of assay [12]: S16 Schwann cell viability assay (CellTiter-Glo assay) (AID 624031).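 Further: cellular ATP luminescence as a viability measure; plate controls were DMSO-treated cells for no effect and cell-free wells for full effect; nearly all actives have a fitted effect of over 70% in size.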 Particulars: S16 rat Schwann cells viability, 24 h; series mostly up to 57.5 µM. The method in brief: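 Native S16 Schwann cells (rat), serum-containing medium, overnight attachment then 24 h drug exposure at 37 °C/5% CO2. CellTiter-Glo ATP signal; normalized to cell-free and vehicle wells.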

Luciferin 4-monooxygenase (Photinus pyralis), sequence (P08659 whole entry, looked up): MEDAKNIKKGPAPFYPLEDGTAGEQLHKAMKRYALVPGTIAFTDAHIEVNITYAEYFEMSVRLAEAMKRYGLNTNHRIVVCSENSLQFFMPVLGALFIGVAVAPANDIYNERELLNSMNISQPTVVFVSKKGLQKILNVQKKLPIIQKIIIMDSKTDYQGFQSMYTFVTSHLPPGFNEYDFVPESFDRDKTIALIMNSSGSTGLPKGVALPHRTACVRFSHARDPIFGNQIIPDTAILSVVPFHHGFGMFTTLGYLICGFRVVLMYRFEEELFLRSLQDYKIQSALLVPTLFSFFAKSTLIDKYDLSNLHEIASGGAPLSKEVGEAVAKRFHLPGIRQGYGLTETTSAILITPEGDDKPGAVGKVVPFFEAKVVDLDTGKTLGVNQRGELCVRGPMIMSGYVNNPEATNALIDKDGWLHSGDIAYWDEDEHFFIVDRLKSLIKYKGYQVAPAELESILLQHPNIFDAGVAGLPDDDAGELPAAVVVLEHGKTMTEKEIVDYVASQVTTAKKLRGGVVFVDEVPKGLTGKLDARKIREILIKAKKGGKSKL
Voltage-gated inwardly rectifying potassium channel KCNH2 (Homo sapiens), sequence (Q12809 whole entry, looked up): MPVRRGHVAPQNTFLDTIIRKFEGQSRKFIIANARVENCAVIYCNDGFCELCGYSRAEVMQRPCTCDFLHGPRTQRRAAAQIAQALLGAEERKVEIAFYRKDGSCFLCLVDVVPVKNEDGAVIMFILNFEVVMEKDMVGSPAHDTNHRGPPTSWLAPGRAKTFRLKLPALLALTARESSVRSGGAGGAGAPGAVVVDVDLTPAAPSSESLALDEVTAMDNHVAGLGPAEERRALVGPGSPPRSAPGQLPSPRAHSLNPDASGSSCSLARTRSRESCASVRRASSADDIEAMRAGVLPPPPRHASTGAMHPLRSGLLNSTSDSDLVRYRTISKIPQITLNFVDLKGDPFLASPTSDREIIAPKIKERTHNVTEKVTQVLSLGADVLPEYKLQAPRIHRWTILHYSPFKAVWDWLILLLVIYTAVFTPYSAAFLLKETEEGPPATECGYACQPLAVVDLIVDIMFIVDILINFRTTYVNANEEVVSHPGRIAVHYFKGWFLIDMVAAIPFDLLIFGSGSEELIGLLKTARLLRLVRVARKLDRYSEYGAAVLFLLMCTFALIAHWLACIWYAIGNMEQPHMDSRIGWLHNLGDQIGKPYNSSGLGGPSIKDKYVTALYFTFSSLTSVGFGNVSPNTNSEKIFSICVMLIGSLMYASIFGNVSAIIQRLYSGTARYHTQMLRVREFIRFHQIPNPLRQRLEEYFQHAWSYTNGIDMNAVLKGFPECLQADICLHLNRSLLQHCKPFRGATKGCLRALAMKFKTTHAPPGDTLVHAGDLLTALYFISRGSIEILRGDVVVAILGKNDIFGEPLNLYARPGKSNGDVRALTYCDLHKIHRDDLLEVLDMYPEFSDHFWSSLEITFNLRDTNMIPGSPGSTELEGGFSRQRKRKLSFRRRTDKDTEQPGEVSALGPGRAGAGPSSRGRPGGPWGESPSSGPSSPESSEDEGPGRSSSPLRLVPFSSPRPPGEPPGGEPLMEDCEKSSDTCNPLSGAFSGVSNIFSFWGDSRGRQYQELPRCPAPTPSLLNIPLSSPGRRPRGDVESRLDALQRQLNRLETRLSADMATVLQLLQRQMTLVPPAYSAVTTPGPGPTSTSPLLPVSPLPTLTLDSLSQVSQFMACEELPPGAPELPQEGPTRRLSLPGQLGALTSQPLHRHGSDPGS
Glutaminase kidney isoform, mitochondrial (Homo sapiens), sequence (O94925 whole entry, looked up, canonical isoform): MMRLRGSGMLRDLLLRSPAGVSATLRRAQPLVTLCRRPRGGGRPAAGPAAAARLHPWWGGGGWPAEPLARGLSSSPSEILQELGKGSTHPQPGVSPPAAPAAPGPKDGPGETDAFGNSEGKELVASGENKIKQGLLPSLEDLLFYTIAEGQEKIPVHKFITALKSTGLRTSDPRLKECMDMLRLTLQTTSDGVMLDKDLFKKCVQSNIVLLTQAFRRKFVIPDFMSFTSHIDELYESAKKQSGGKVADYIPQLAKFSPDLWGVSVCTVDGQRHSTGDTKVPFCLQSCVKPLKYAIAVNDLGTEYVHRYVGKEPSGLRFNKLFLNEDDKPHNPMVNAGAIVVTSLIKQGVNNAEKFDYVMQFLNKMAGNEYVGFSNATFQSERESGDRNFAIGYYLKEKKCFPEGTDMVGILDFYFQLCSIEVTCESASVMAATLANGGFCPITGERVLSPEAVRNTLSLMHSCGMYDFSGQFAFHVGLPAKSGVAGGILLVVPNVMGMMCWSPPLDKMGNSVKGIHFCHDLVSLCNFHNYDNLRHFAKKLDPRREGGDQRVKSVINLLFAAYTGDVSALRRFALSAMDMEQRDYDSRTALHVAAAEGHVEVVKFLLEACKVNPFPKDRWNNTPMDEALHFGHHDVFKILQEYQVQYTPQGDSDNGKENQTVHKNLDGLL
Glucagon-like peptide 1 receptor (Homo sapiens), sequence (P43220 whole entry, looked up): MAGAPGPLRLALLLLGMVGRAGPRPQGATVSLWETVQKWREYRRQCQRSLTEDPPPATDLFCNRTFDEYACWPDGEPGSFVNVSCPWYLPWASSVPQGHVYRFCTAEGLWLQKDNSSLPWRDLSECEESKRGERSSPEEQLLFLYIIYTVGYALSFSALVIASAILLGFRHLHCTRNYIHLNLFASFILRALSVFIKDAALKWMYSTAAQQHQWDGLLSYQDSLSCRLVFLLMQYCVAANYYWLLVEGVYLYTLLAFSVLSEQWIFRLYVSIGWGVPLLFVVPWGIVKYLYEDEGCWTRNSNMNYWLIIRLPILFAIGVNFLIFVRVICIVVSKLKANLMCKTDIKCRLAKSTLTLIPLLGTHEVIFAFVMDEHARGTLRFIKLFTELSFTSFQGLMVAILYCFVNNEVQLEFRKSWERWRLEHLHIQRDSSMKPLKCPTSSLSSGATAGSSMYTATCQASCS

On to `Oc1ccc(O)cc1`, for which the Potency entry in assay [1], in [2], in [8] and in [9] was “inactive” each time. Besides, the Potency in assay [3] was 19.9 µM (active); in assay [4], 2.51 µM (active); in [6], 18.4 µM (active); in assay [7], 2.11 µM (active). Besides, the outcome in [5] was inactive.
As for `O=C1OC(c2ccc(O)cc2)(c2ccc(O)cc2)c2ccccc21`, the Potency in assay [1] was 15.8 µM (active); in [10] it was 25.6 µM (active). Moreover, the Potency result in assay [3] and in assay [7] was “inactive” in each case. The activation in [11] is 9.17% and -8.34%.
As to `COc1ccc(/C=C/C(=O)c2ccc(OC)cc2OC)cc1`, the Potency result in [1], in assay [12], in assay [10] and in assay [3] was “inactive” each time.
Regarding `O=C(Nc1ccc(Cl)c(Cl)c1)C1CC1`, the Potency result in [1], in assay [12] and in assay [10] was “inactive” in each case.
Regarding `CCC(NC(C)C)C(O)c1ccc(O)c(O)c1` (stereo not drawn), the Potency entry in [1], in assay [4] and in [6] was “inactive” in each case.
With `CN1CCN(CCCN2c3ccccc3Sc3ccc(S(=O)(=O)N(C)C)cc32)CC1`, the Potency in [1] is 6.31 µM (active). In addition, the Potency entry in assay [2], in assay [10] and in assay [3] was “inactive” in each case.
Consider `CC(=O)O[C@H]1C[C@@H]2CC[C@@H]3[C@H](CC[C@@]4(C)[C@H]3C[C@H]([N+]3(C)CCCCC3)[C@@H]4OC(C)=O)[C@@]2(C)C[C@@H]1[N+]1(C)CCCCC1`, for which the Potency result in assay [1], in assay [4] and in assay [6] was “inactive” each time. For the same compound, in assay [5], the call was inactive.
Regarding `CC1(C)OC[C@@H](COC(=O)CCc2ccc(OC[C@@H](O)CNCCNC(=O)N3CCOCC3)cc2)O1`, the Potency entry in assay [2] is “inactive”.
For the compound `CN(C)CC/C=C1\c2ccccc2Sc2ccc(Cl)cc21`, the Potency in [1] was 8.91 µM (active). Further, the Potency entry in assay [2] and in assay [3] was “inactive” each time.
`CCCCCCCCCCCCCCCC[N+](C)(C)CCN(Cc1ccc(OC)cc1)c1ncccn1`: the Potency in assay [1] was 1.41 µM (active). Also, the Potency result in [2] and in assay [3] was “inactive” throughout.
With `C[C@@H](CN(C)C)CN1c2ccccc2Sc2ccccc21`, the Potency in assay [1] is 6.31 µM (active). The Potency entry in assay [2], in [10] and in assay [3] was “inactive” each time.
